For this assay, the target named is furin, P09958. The assay is described as follows: furin cleavage Z-score vs untreated control; higher = more cleavage, active = 3.5 or more, inactive = 1 or less, 8 variable residues between constant flanks. In short, it runs like this:
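In 50 mM HEPES pH 7.5 with CaCl2 and NaCl, purified furin was incubated with bead-anchored 8-mer peptide–cDNA fusions at 1:10 enzyme:substrate in 0.01 ml. Incubation times were 7.5, 15 and 30 min. DNA set free by cleavage was adapter-tagged by PCR and sequenced, with read counts taken as abundance. Log counts relative to furin-free reactions, after lowess adjustment and median absolute deviation scaling, form the cleavage Z-score.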

The other results are listed elsewhere or left out. The hit rate among all sequences tested is not known here.

furin, P09958, sequence (P09958 whole entry, the tested form may be a part): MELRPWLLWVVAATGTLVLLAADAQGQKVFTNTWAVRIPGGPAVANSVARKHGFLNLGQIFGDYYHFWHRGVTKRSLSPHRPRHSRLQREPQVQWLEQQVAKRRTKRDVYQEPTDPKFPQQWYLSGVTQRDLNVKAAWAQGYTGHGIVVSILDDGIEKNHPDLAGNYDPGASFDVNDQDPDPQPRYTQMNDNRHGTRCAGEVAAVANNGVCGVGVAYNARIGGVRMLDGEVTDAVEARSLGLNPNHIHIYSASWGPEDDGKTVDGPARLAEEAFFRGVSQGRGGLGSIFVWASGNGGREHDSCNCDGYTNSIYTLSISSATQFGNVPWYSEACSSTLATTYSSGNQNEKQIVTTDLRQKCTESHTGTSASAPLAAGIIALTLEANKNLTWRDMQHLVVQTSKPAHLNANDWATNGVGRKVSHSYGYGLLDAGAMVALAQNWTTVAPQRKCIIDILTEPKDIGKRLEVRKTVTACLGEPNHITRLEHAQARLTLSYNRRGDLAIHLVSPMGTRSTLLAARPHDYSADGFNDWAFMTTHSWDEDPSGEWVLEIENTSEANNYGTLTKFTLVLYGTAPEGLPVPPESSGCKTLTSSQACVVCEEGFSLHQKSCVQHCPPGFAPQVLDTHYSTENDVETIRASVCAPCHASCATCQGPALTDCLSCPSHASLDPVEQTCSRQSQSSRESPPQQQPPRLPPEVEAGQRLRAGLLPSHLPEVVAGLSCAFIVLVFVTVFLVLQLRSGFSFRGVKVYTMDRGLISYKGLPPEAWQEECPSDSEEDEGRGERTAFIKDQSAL

On to CAKLEVVTSTAGNASASA [HC2274], for which the “furin cleavage Z-score” value is, setting by setting: (7.5 min) 0.95 (inactive); (15 min) 0.175 (inactive); (30 min) -1.42 (inactive).

For the sequence CATNRRKKRAAGNASASA [FS-1174], the “furin cleavage Z-score” value is, setting by setting: (7.5 min) 8.44 (active); (15 min) 7.81 (active); (30 min) 8.15 (active).

Consider CATNRRPQDVAGNASASA [HC168], for which the “furin cleavage Z-score” value is, setting by setting: (7.5 min) -1.65 (inactive); (15 min) -1.52 (inactive); (30 min) 0.59 (inactive).

Take CAGHITGHRMAGNASASA [HC316]: the “furin cleavage Z-score” value (7.5 min) was 0.56 (inactive), the “furin cleavage Z-score” value (15 min) was -0.81 (inactive) and the “furin cleavage Z-score” value (30 min) was -0.0561 (inactive).

In the case of CAIISKKKRMAGNASASA [FS-908], the “furin cleavage Z-score” value (7.5 min) was 0.592 (inactive), the “furin cleavage Z-score” value (15 min) was -0.299 (inactive) and the “furin cleavage Z-score” value (30 min) came to 1.14.

CAVISRKKRMAGNASASA [FS-888]: the “furin cleavage Z-score” value by setting is: (7.5 min) 8.47 (active); (15 min) 11.4 (active); (30 min) 8.35 (active).

CAADLMGYIPAGNASASA [HC226]: the “furin cleavage Z-score” value was -1.64 (inactive) (7.5 min), -1.67 (inactive) (15 min) and 0.444 (inactive) (30 min).

In the case of CARQGRSHHLAGNASASA [FS-2167], the “furin cleavage Z-score” value runs as follows: (7.5 min) 0.537 (inactive); (15 min) 1.01; (30 min) 2.02.

Consider CARQGRFDRSAGNASASA [FS-190], for which the “furin cleavage Z-score” value was 4.75 (active) (7.5 min), 6.18 (active) (15 min) and 4.85 (active) (30 min).

Turning to CALKWRFDRSAGNASASA [FS-1640], the “furin cleavage Z-score” value is 3.41 (7.5 min), 4.74 (active) (15 min) and 4.58 (active) (30 min).

Take CALKKRGILSAGNASASA [FS-2409]: the “furin cleavage Z-score” value was -1.13 (inactive) (7.5 min), -2.56 (inactive) (15 min) and 0.734 (inactive) (30 min).

As to CAWKDLLEDNAGNASASA [HC1432], the “furin cleavage Z-score” value runs as follows: (7.5 min) 0.826 (inactive); (15 min) 1.39; (30 min) -0.792 (inactive).

As for CAILSSLTVTAGNASASA [HC1134], the “furin cleavage Z-score” value reads like this: (7.5 min) -0.227 (inactive); (15 min) -0.375 (inactive); (30 min) -0.271 (inactive).

CAIGGAGNNTAGNASASA [HC446]: the “furin cleavage Z-score” value reads like this: (7.5 min) 0.332 (inactive); (15 min) -0.689 (inactive); (30 min) 0.317 (inactive).

With CAGSSSTSGIAGNASASA [HC1337], the “furin cleavage Z-score” value by setting is: (7.5 min) 0.384 (inactive); (15 min) 0.604 (inactive); (30 min) -0.961 (inactive).

For the sequence CAEVVTPTWVAGNASASA [HC160], the “furin cleavage Z-score” value is 0.0725 (inactive) (7.5 min), -1.35 (inactive) (15 min) and -0.017 (inactive) (30 min).

Take CAVAARRARVAGNASASA [FS-307]: the “furin cleavage Z-score” value by setting is: (7.5 min) 1.69; (15 min) 3.8 (active); (30 min) 3.48.

For CAESDAAARVAGNASASA [HC1129], the “furin cleavage Z-score” value (7.5 min) was -0.953 (inactive), the “furin cleavage Z-score” value (15 min) is -0.591 (inactive) and the “furin cleavage Z-score” value (30 min) is -1.03 (inactive).

Take CALASRGARVAGNASASA [FS-267]: the “furin cleavage Z-score” value is -0.386 (inactive) (7.5 min), -0.302 (inactive) (15 min) and 0.249 (inactive) (30 min).

Regarding CASPPRRARVAGNASASA [FS-1571], the “furin cleavage Z-score” value reads like this: (7.5 min) 0.556 (inactive); (15 min) 0.566 (inactive); (30 min) 3.24.

CAASRRRARVAGNASASA [FS-1187]: the “furin cleavage Z-score” value is, setting by setting: (7.5 min) 3.47; (15 min) 3.01; (30 min) 4.72 (active).

With CARSRRRSRVAGNASASA [FS-3095], the “furin cleavage Z-score” value runs as follows: (7.5 min) 1.94; (15 min) 0.692 (inactive); (30 min) 3.48.

Regarding CAGKFLADGGAGNASASA [HC809], the “furin cleavage Z-score” value is -1.28 (inactive) (7.5 min), -0.358 (inactive) (15 min) and -0.637 (inactive) (30 min).

With CAYLVAYQATAGNASASA [HC953], the “furin cleavage Z-score” value reads like this: (7.5 min) -0.934 (inactive); (15 min) -0.739 (inactive); (30 min) -1.07 (inactive).

Regarding CALIVFPDLGAGNASASA [HC1450], the “furin cleavage Z-score” value reads like this: (7.5 min) -0.678 (inactive); (15 min) -1.11 (inactive); (30 min) -0.0519 (inactive).

CARRRRHSPPAGNASASA [FS-2453]: the “furin cleavage Z-score” value (7.5 min) was 5.59 (active), the “furin cleavage Z-score” value (15 min) is 8.37 (active) and the “furin cleavage Z-score” value (30 min) was 6.78 (active).

Turning to CARRRRASAPAGNASASA [FS-3062], the “furin cleavage Z-score” value (7.5 min) is 7.44 (active), the “furin cleavage Z-score” value (15 min) was 6.83 (active) and the “furin cleavage Z-score” value (30 min) is 5.33 (active).

Regarding CARRRRHEGPAGNASASA [FS-2233], the “furin cleavage Z-score” value is, setting by setting: (7.5 min) 3.52 (active); (15 min) 4.96 (active); (30 min) 4.69 (active).

As for CARRRRHRSYAGNASASA [FS-2078], the “furin cleavage Z-score” value (7.5 min) is 6.85 (active), the “furin cleavage Z-score” value (15 min) was 11.1 (active) and the “furin cleavage Z-score” value (30 min) was 9.14 (active).

CARRRRPGGPAGNASASA [FS-2792]: the “furin cleavage Z-score” value reads like this: (7.5 min) -0.8 (inactive); (15 min) -0.454 (inactive); (30 min) 0.146 (inactive).

On to CARCTTPCSGAGNASASA [HC1953], for which the “furin cleavage Z-score” value was -0.496 (inactive) (7.5 min), -1.94 (inactive) (15 min) and -0.955 (inactive) (30 min).

On to CAENVTSTWVAGNASASA [HC2181], for which the “furin cleavage Z-score” value (7.5 min) is 0.856 (inactive), the “furin cleavage Z-score” value (15 min) is -1.06 (inactive) and the “furin cleavage Z-score” value (30 min) was 0.371 (inactive).

As for CAPGGGQIVGAGNASASA [HC173], the “furin cleavage Z-score” value (7.5 min) was -0.67 (inactive), the “furin cleavage Z-score” value (15 min) was -2.32 (inactive) and the “furin cleavage Z-score” value (30 min) is 0.322 (inactive).

In the case of CAVVVTSTWVAGNASASA [HC2150], the “furin cleavage Z-score” value reads like this: (7.5 min) -0.0276 (inactive); (15 min) -0.308 (inactive); (30 min) -1.74 (inactive).

Turning to CAEVVTSLWVAGNASASA [HC2205], the “furin cleavage Z-score” value (7.5 min) is 0.73 (inactive), the “furin cleavage Z-score” value (15 min) is -1.3 (inactive) and the “furin cleavage Z-score” value (30 min) is -0.955 (inactive).

Regarding CAACTTPCSGAGNASASA [HC1943], the “furin cleavage Z-score” value reads like this: (7.5 min) -1.45 (inactive); (15 min) -0.341 (inactive); (30 min) -0.2 (inactive).

Regarding CASTPCSAMLAGNASASA [HC2546], the “furin cleavage Z-score” value (7.5 min) worked out at 1.06, the “furin cleavage Z-score” value (15 min) is 0.507 (inactive) and the “furin cleavage Z-score” value (30 min) was -0.199 (inactive).

On to CARSRRVQCHAGNASASA [FS-2091], for which the “furin cleavage Z-score” value (7.5 min) was -0.135 (inactive), the “furin cleavage Z-score” value (15 min) was -0.538 (inactive) and the “furin cleavage Z-score” value (30 min) was -0.773 (inactive).

Consider CARRRRLLIKAGNASASA [FS-2597], for which the “furin cleavage Z-score” value is, setting by setting: (7.5 min) -0.832 (inactive); (15 min) -0.657 (inactive); (30 min) -0.82 (inactive).

Turning to CARHHRAAATAGNASASA [FS-2142], the “furin cleavage Z-score” value is -0.187 (inactive) (7.5 min), 1.63 (15 min) and 1.18 (30 min).

For the sequence CARRRRAAATAGNASASA [FS-2784], the “furin cleavage Z-score” value is 8.16 (active) (7.5 min), 6.75 (active) (15 min) and 5.42 (active) (30 min).

As for CARSTRFAATAGNASASA [FS-2188], the “furin cleavage Z-score” value was -0.54 (inactive) (7.5 min), -0.334 (inactive) (15 min) and 1.52 (30 min).

Take CARRRRHTFKAGNASASA [FS-2374]: the “furin cleavage Z-score” value is 6.02 (active) (7.5 min), 8.84 (active) (15 min) and 8.36 (active) (30 min).

With CARSRRHSPHAGNASASA [FS-2462], the “furin cleavage Z-score” value is, setting by setting: (7.5 min) 9.64 (active); (15 min) 10.4 (active); (30 min) 9.06 (active).

Source of the values: the supplement of paper PMC3545927.
